Data reported in ChEMBL document CHEMBL3988442, “University of Dundee, Small-Polar-MMV Screening Library” (2021).

These compounds were tested against T1, Aspartate--tRNA(Asp/Asn) ligase (Mycobacterium tuberculosis (strain ATCC 25618 / H37Rv)) (UniProt P9WFW3) (assay: Assay for Asp RNA synthetase-1 from Mycobacterium tuberculosis). Details: 30 µM.
T1 sequence (whole entry): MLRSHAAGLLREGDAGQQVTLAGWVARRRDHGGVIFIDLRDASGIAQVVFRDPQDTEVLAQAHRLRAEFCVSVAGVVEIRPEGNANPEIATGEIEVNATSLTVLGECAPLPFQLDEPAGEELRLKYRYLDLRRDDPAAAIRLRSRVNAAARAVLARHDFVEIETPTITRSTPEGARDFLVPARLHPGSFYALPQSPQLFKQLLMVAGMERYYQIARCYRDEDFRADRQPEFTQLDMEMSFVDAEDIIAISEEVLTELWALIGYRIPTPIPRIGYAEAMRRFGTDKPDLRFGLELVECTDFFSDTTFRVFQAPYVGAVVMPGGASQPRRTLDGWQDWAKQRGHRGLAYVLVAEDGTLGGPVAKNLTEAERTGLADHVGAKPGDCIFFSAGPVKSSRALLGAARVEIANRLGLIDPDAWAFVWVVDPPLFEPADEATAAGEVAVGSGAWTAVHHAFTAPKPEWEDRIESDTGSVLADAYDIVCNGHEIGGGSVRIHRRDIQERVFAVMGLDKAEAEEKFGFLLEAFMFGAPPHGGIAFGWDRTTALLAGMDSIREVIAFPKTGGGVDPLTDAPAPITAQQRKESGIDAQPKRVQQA
Assay type: functional
Design: scale not given: direction of the effect not stated beside the values

Compound	Percent Effect [%]
Cn1ccc(C(=O)N2CCN(c3cc(C#N)ccn3)CC2)cc1=O	3.75
C[C@@H]1C[C@@H]2CCN(C(=O)c3cnccn3)C[C@H]2O1	0.69
Cn1cc(C2CCCN2C(=O)CCCOCc2ccccc2)cn1 (stereo not given)	-6.77
Cn1nnc2c1CCN(Cc1ccccc1)C2COCC1CC1 (stereo not given)	2.13
Cc1cnn(CCNCc2cccnc2)c1	-0.568
CC(C(N)=O)S(=O)(=O)Cc1cc(Cl)c2c(c1)OCO2 (stereo not given)	-7.47
CN(Cc1ccco1)C(=O)CN1CCCC(Cn2cncn2)C1 (stereo not given)	-1.04
COCC1CN(C(=O)c2cccn2C)Cc2ncnn2C1 (stereo not given)	12.6
Cc1nc(O)c2nnn(C[C@H]3CCCN3C(=O)C(C)(C)C)c2n1	5.78
Cc1nc2n(n1)CC(NCc1cc(Cl)c3c(c1)OCCCO3)CC2 (stereo not given)	6.55
CCc1cnc2c(c1NCc1cccc(OC)c1)c(=O)n(C)c(=O)n2C	-0.0729
COc1cccc(-c2nc(C)c(C(=O)NC(CO)CCSC)s2)c1 (stereo not given)	-3.69
CC(C)(C)OC(=O)N1CCCc2ccc(NCc3ncc[nH]3)cc21	5.68
CC(C)c1nc(C2CCCN2C(=O)c2cnc[nH]2)no1 (stereo not given)	0.204
O=C(CN1CCOC(Cn2cccn2)C1)NCc1cccs1 (stereo not given)	-1.46
CCOc1ccc(S(=O)(=O)NC(=O)CCC2CCCO2)cc1 (stereo not given)	2.17
Cc1ccc2c(n1)N(C)CCN(C(=O)NC1CC1)C2	7.86
Cc1cc(C)cc(OCCC(=O)N2CCCC(n3cncn3)C2)c1 (stereo not given)	-4.66
Cc1cn2c(n1)CCC(NC(=O)CCn1cncn1)C2 (stereo not given)	-0.674
COc1ccc(CNCc2c(C)nn(C)c2N2CCOCC2)cc1	-0.115

Compound	Percent Effect [%]
CCNC(=O)[C@@H]1C[C@@H](NC(=O)Cc2ccccn2)CN1CCCSC	-0.228
Fc1ccc(-c2nnc(CN3CCCC3Cn3cncn3)o2)cc1 (stereo not given)	-1.49
Cc1nc2c(c(C)c1CC(=O)NCc1cccc(C#N)c1)c(=O)[nH]n2C	0.634
Cc1cc(CN(C)C2CCCN(Cc3noc(C4CC4)n3)C2)no1 (stereo not given)	1.66
Cc1nn(C)c(C)c1CNCc1ccnc(N2CCOCC2)c1	-2.46
CC(=O)N1CCN([C@@H]2CC[C@@H](NC(=O)c3cncc(C)c3)[C@H]2O)CC1	-1.5
CC(C)c1nnc2n1CCN(C(=O)c1ccc(-n3cnnc3)cc1)C2	-3.86
Cn1cc(CN2CCOCC3(C2)CN(c2ccccc2)C(=O)CO3)cn1 (stereo not given)	5.42
CCn1nc(C)c(CCNC(=O)C2CCCN(C(=O)N(C)C)C2)c1C (stereo not given)	-4.2
CCc1[nH]ncc1C(=O)N1CCCN(Cc2cnn(C)c2)CC1	-0.259
CC(C)CCN(C)C(=O)c1nc(S(C)(=O)=O)n2ccccc12	-3.39
Cc1nccn1C1CCCN(C(=O)c2ccc(N(C)C)nc2)C1 (stereo not given)	-1.91
CN(Cc1ccco1)C(=O)CN1CCCCC1Cn1cccn1 (stereo not given)	-0.346
Cc1ccc(-c2cccc(-c3ccn(CCN4CCCC4)n3)c2)nn1	-1.26
O=C(Nc1cccc(CNCc2cccs2)c1)C1CCCC1	1.74
Cc1nc(Cn2nc(C3CCNCC3)n(Cc3ccccc3)c2=O)no1	-2.53
COc1cc(C)nc(N2CCN(C(=O)CN(C)C3CC3)CC2)n1	0.9
O=C1COC2(CCN(C(=O)c3ccco3)CC2)CN1Cc1cccnc1	-2.62
Cc1nc(C)n(CC2CCCN2Cc2cn3ccsc3n2)n1 (stereo not given)	1.75
CC(C)NC(=O)Cn1cc(-c2ccccc2)cn1	-0.189

These compounds were tested against Shiga toxin 2 (Escherichia coli O157:H7) (UniProt P09385+P09386) (assay: E. coli 0.157:H7 Shiga Toxin SOP - stx2 screening assay). Details: 30 µM.
Assay type: functional
Design: scale not given: direction of the effect not stated beside the values

Compound	Percent Effect [%]
Cn1ccc(C(=O)N2CCN(c3cc(C#N)ccn3)CC2)cc1=O	1.09
C[C@@H]1C[C@@H]2CCN(C(=O)c3cnccn3)C[C@H]2O1	-15.2
Cn1cc(C2CCCN2C(=O)CCCOCc2ccccc2)cn1 (stereo not given)	-16.1
Cn1nnc2c1CCN(Cc1ccccc1)C2COCC1CC1 (stereo not given)	-19.5
Cc1cnn(CCNCc2cccnc2)c1	-3.36
CC(C(N)=O)S(=O)(=O)Cc1cc(Cl)c2c(c1)OCO2 (stereo not given)	26.2
CN(Cc1ccco1)C(=O)CN1CCCC(Cn2cncn2)C1 (stereo not given)	-14.6
COCC1CN(C(=O)c2cccn2C)Cc2ncnn2C1 (stereo not given)	-34.6
Cc1nc(O)c2nnn(C[C@H]3CCCN3C(=O)C(C)(C)C)c2n1	-7.47
Cc1nc2n(n1)CC(NCc1cc(Cl)c3c(c1)OCCCO3)CC2 (stereo not given)	22.8
CCc1cnc2c(c1NCc1cccc(OC)c1)c(=O)n(C)c(=O)n2C	-21.5
COc1cccc(-c2nc(C)c(C(=O)NC(CO)CCSC)s2)c1 (stereo not given)	-34.8
CC(C)(C)OC(=O)N1CCCc2ccc(NCc3ncc[nH]3)cc21	-52.5
CC(C)c1nc(C2CCCN2C(=O)c2cnc[nH]2)no1 (stereo not given)	26.7
O=C(CN1CCOC(Cn2cccn2)C1)NCc1cccs1 (stereo not given)	-9.71
CCOc1ccc(S(=O)(=O)NC(=O)CCC2CCCO2)cc1 (stereo not given)	23.1
Cc1ccc2c(n1)N(C)CCN(C(=O)NC1CC1)C2	-7.89
Cc1cc(C)cc(OCCC(=O)N2CCCC(n3cncn3)C2)c1 (stereo not given)	5.55
Cc1cn2c(n1)CCC(NC(=O)CCn1cncn1)C2 (stereo not given)	21.7
COc1ccc(CNCc2c(C)nn(C)c2N2CCOCC2)cc1	14.4

Compound	Percent Effect [%]
CCNC(=O)[C@@H]1C[C@@H](NC(=O)Cc2ccccn2)CN1CCCSC	-40.5
Fc1ccc(-c2nnc(CN3CCCC3Cn3cncn3)o2)cc1 (stereo not given)	-12.6
Cc1nc2c(c(C)c1CC(=O)NCc1cccc(C#N)c1)c(=O)[nH]n2C	25.4
Cc1cc(CN(C)C2CCCN(Cc3noc(C4CC4)n3)C2)no1 (stereo not given)	28
Cc1nn(C)c(C)c1CNCc1ccnc(N2CCOCC2)c1	-9.51
CC(=O)N1CCN([C@@H]2CC[C@@H](NC(=O)c3cncc(C)c3)[C@H]2O)CC1	-14
CC(C)c1nnc2n1CCN(C(=O)c1ccc(-n3cnnc3)cc1)C2	-19.9
Cn1cc(CN2CCOCC3(C2)CN(c2ccccc2)C(=O)CO3)cn1 (stereo not given)	4.18
CCn1nc(C)c(CCNC(=O)C2CCCN(C(=O)N(C)C)C2)c1C (stereo not given)	14.2
CCc1[nH]ncc1C(=O)N1CCCN(Cc2cnn(C)c2)CC1	17.2
CC(C)CCN(C)C(=O)c1nc(S(C)(=O)=O)n2ccccc12	26.2
Cc1nccn1C1CCCN(C(=O)c2ccc(N(C)C)nc2)C1 (stereo not given)	26
CN(Cc1ccco1)C(=O)CN1CCCCC1Cn1cccn1 (stereo not given)	-5.72
Cc1ccc(-c2cccc(-c3ccn(CCN4CCCC4)n3)c2)nn1	-13.8
O=C(Nc1cccc(CNCc2cccs2)c1)C1CCCC1	13
Cc1nc(Cn2nc(C3CCNCC3)n(Cc3ccccc3)c2=O)no1	-3.49
COc1cc(C)nc(N2CCN(C(=O)CN(C)C3CC3)CC2)n1	-33.1
O=C1COC2(CCN(C(=O)c3ccco3)CC2)CN1Cc1cccnc1	-14.9
Cc1nc(C)n(CC2CCCN2Cc2cn3ccsc3n2)n1 (stereo not given)	-76
CC(C)NC(=O)Cn1cc(-c2ccccc2)cn1	2.98
